Assay results taken from PubChem BioAssay (NCATS).
“And” between values parts separate entries of the source, which are not always exact repeats. Equal values may be shown once. Inconclusive results are not listed. Some compounds were tested as several samples or in several runs, with calls that do not always agree. The source made the active and inactive calls. Unless noted, calls follow the shape of the dose curve; as a rule, active = well fitted curve in the direction sought with a large enough effect; inconclusive = small, poorly fitted or top-dose-only effect, or another doubt; inactive = no such curve, though single readings can be large; an effect the other way counts as inactive or inconclusive.

Assays:
[1] = S16 Schwann cell viability assay (CellTiter-Glo assay) (AID 624031); also: nearly all actives have a fitted effect of over 70% in size; also: potency is read from the fitted curve at half-maximal effect
Method in brief: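 Concentration-effect curves come from CellTiter-Glo luminescence of S16 rat Schwann cells after 24 h compound exposure. Each reading was normalized to DMSO wells (0%) and wells without cells, and curves were ranked by r2 and response magnitude.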

CP250 = experiment: qHTS profiling for inhibitors of Plasmodium falciparum proliferation (AID 504749); also: nearly all actives have a fitted effect of over 60% in size; also: potency is read from the fitted curve at half-maximal effect; conditions: P. falciparum in erythrocytes, SYBR Green DNA, 72 h; series mostly up to 28.7 µM
Method in brief: (§1)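 Each compound contacts P. falciparum-infected red blood cells for 72 h at 37 C; lysis buffer (Tris, EDTA, saponin, Triton X, SYBR Green I) is added and fluorescence measured next morning; values normalized to controls.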

P93_24 = experiment: as above; conditions: P. falciparum in erythrocytes, SYBR Green DNA, 72 h; series mostly up to 28.7 µM
Method in brief: as §1

[2] = Cell Viability - SK-N-SH (AID 435; calls by dose curve;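 also: potency is read from the fitted curve at half-maximal effect; compound exposure lasted 40 h at 37 °C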); conditions: SK-N-SH neuroblastoma cell viability qHTS
Method in brief: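 SK-N-SH human neuroblastoma cells (1500/well) were exposed to compounds in complete medium for 40 h at 37 °C, and intracellular ATP was then measured by CellTiter-Glo luminescence. AC50 was taken from Hill fits, normalized to DMSO and 100 uM tamoxifen.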

[3] = Cell Viability - LYMP2-015 (AID 971); also: nearly all actives have a fitted effect of over 55% in size; also: potency is read from the fitted curve at half-maximal effect
Method in brief: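 Cytotoxicity readout: decrease in intracellular ATP (CellTiter-Glo luminescence) in 2500 LYMP2-015 lymphoblastoid cells/well after 24 h compound exposure at 37 C. Concentration-response data fitted with the standard Hill equation to give AC50.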

[4] = qHTS assay to identify small molecules that stimulate interleukin-8 (IL-8) secretion (AID 651758; active = well fitted activation curve with a large enough effect in the signal ratio; the % refers to the signal ratio; also: potency is read from the fitted curve at half-maximal effect; as to activation: 0% is about no effect)
Method in brief: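 Compounds are added to THP-1 cells (2000 per well) and left 16 hrs at 37 C. A labeled anti-IL-8 antibody pair is then added, and IL-8 secretion is measured by time-resolved FRET after 1-3 hrs at room temperature.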

[5] = target: Cytochrome P450 1A2 (Homo sapiens) (UniProt P05177); experiment: p450-cyp1a2 (AID 410; calls by dose curve; also: potency is read from the fitted curve at half-maximal effect)
Method in brief: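 Luminescent demethylation readout: Luciferin-ME (100uM, equal to Km) turned over by 20nM CYP1A2 for 60 min at room temperature after NADPH regeneration addition, following 10 min compound preincubation. Normalization used 57 uM furafylline as full inhibition.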

[6] = target: Glucocorticoid receptor (Homo sapiens) (UniProt P04150); experiment: GR-GFP Redistribution (AID 450;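 active = compounds whose dose series gives a full or clear partial fitted curve of increased nuclear translocation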; also: potency is read from the fitted curve at half-maximal effect); conditions: U2OS GR-GFP nuclear translocation, laser cytometry, 2 h
[7] = target: 3',5'-cyclic-AMP phosphodiesterase 4B (Homo sapiens) (UniProt Q07343); experiment: qHTS Assay for Inhibitors of PDE-IV (AID 607; active = well fitted activation curve with a large enough effect in the main read-out, with a control signal flat, not every such curve was filed as active; also: % of control where 0% means no effect)
Method in brief: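 Live HEK293 cells with a modified cyclic nucleotide-gated (CNG) channel report intracellular cAMP via membrane-potential dye fluorescence (ex 535/em 590 nm). Endogenous PDE-IV was targeted. Compounds were tested at up to 22.9 uM final; RO 20-1724 100 uM served as control.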

[8] = Cellular Toxicity (caspase-3) H-4-II-E (AID 663); conditions: Potency: caspase-3 activation;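 also: cells exposed to compound for 16 hr before readout; 0% = DMSO basal and 100% = 100 µM tamoxifen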
Method in brief: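 H-4-II-E rat hepatoma, 1500 cells/well, 5 hr settle at 37 °C; compound 16 hr, 37 °C, complete medium; Caspase-Glo 3/7, 20 min RT; luminescence. DMSO = 0%, 100 uM tamoxifen = 100%; Hill-equation AC50.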

[9] = Confirmation and Secondary Assay for Modulators of Hemoglobin Beta Chain Splicing at IVS2 654 locus (AID 910);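 also: HeLa cells stably carrying EGFP split by mutant beta-globin IVS2-654 intron; % of control where 0% means no effect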
Method in brief: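 HeLa cells stably expressing EGFP interrupted by β-globin IVS2-654 intron, seeded overnight in Opti-MEM/2% FCS, then treated 2 days at 37 °C. Restored splicing read as total peak GFP intensity per well by laser scanning cytometry (488 nm excitation, 500–520 nm emission); 500 nM antisense PNA as control.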

[10] = Confirmation and Secondary Assay for Modulators of Hemoglobin Beta Chain Splicing at IVS2 705 locus (AID 930);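 also: HeLa cells stably expressing the EGFP-705 splicing reporter; GFP fluorescence per well restored by corrected splicing of the IVS2-705 intron in EGFP; % of control where 0% means no effect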
Method in brief: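 Assay measures total GFP intensity per well in HeLa EGFP-705 cells after 2 days with compound; mis-splicing normally truncates EGFP, so fluorescence indicates corrected splicing.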

[11] = target: DNA dC->dU-editing enzyme APOBEC-3G (Homo sapiens) (UniProt Q9HC16); experiment: qHTS for inhibitors of Vif-A3G interactions: Validation (AID 588379); also: 0% is about no effect
Method in brief: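 Yellow fluorescence (Ex 488, Em 500-530) of Vif-coexpressing HeLa A3G-eYFP cells, scanned by Acumen cytometer, reports blocked A3G degradation. Cells plated at 700/well overnight at 37 deg C before compound addition, then a further overnight compound incubation at 37 deg C.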

[12] = target: ATP-dependent 6-phosphofructokinase (Trypanosoma brucei brucei) (UniProt O15648); experiment: qHTS Assay to Find Inhibitors of T. brucei phosphofructokinase: hit validation (AID 492961);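 also: luminescence reports ADP formed as PFK phosphorylates fructose-6-phosphate with ATP; % is scaled to controls: 0 for no effect and ±100 for the full control effect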
Method in brief: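 Compounds titrated; %activity normalized to 0x and 1x enzyme controls, curve-fitted. Readout: ADP-Glo luminescence after 45 min room-temperature reaction of 1.25 nM PFK, 0.1 mM ATP, 0.5 mM F6P, pH 8.0.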

[13] = S16 Schwann cell PMP22 intronic element beta-lactamase assay (AID 624044; calls by dose curve;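 also: 0% = DMSO and -100% = potassium clavulanate positive control; nearly all actives have a fitted effect of over 15% in size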)
Method in brief: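 Beta-lactamase reporter under a PMP22 intronic regulatory element in stable S16 rat Schwann cells; 24 h compound exposure. 460 nm blue signal normalized between DMSO (0%) and potassium clavulanate, with 535 nm FRET tracking viability; curves classed by r2 and response.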

[14] = target: Cytochrome P450 3A4 (Homo sapiens) (UniProt P08684); experiment: qHTS Assay for Activators of Cytochrome P450 3A4 (AID 885); also: nearly all actives have a fitted effect of over 65% in size
Method in brief: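 Using 20nM recombinant human CYP3A4 in potassium phosphate (200mM), substrate Luciferin-PPXE at 25uM, luminescent luciferin detection followed a 60-min RT NADPH reaction; data scaled to 57 uM ketoconazole.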

[15] = target: Androgen receptor (Homo sapiens) (UniProt P10275); experiment: qHTS assay for small molecule agonists of androgen receptor signaling (AID 588515; active = well fitted curve in the direction sought with a large enough effect in the signal ratio, with a control signal flat; the % refers to the signal ratio; also: % is scaled to controls: 0 for no effect and ±100 for the full control effect); conditions: AR-UAS-bla HEK293, beta-lactamase ratio, agonist 16 h; stronger effect = higher value
Method in brief: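 Stimulation of an AR-responsive β-lactamase reporter in GripTite HEK293 cells was measured after 16 h compound exposure at 37 °C, via CCF4 fluorescence after 2 h RT. EC50 from Hill fits, normalized to R1881 at 30 nM.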

[16] = target: Androgen receptor (Homo sapiens) (UniProt P10275); experiment: qHTS assay for small molecule antagonists of androgen receptor signaling (AID 588516; active = well fitted curve in the direction sought with a large enough effect in the signal ratio, with a control signal flat, not every such curve was filed as active; the % refers to the signal ratio; also: % is scaled to controls: 0 for no effect and ±100 for the full control effect)
Method in brief: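 AR-UAS-bla-GripTite HEK 293 cells (2000/well, 5 h at 37 C) received compound titrations, then R1881 at 10 nM final; after 16 h at 37 C, CCF4 dye 2 h RT, beta-lactamase fluorescence read; IC50 from Hill fits.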

[17] = target: Cytochrome P450 2D6 (Homo sapiens) (UniProt P10635); experiment: qHTS Assay for Inhibitors and Substrates of Cytochrome P450 2D6 (AID 891); also: potency is read from the fitted curve at half-maximal effect; nearly all actives have a fitted effect of over 60% in size
Method in brief: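 Luminescent read-out of luciferin formed by 5 nM human CYP2D6 demethylating 30 uM Luciferin-ME EGE (Km level) over 60 min at room temperature after NADPH regeneration addition. Data normalized to full inhibition by 1.43 uM quinidine.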

[18] = qHTS Assay for Identifying Gametocytocidal Compounds (AID 743244); also: potency is read from the fitted curve at half-maximal effect; conditions: P. falciparum 3D7 stage III-V gametocytes, alamarBlue, 72 h; max response: stronger effect = lower value
Method in brief: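 Compounds are pinned into medium, gametocytes (stage III–V, 3D7, 20,000 cells/well) added, and plates held 72 h at 37 °C in 5% CO2. AlamarBlue follows for 24 h before fluorescence reading.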

Sequence of Androgen receptor (Homo sapiens) (P10275 whole entry, looked up): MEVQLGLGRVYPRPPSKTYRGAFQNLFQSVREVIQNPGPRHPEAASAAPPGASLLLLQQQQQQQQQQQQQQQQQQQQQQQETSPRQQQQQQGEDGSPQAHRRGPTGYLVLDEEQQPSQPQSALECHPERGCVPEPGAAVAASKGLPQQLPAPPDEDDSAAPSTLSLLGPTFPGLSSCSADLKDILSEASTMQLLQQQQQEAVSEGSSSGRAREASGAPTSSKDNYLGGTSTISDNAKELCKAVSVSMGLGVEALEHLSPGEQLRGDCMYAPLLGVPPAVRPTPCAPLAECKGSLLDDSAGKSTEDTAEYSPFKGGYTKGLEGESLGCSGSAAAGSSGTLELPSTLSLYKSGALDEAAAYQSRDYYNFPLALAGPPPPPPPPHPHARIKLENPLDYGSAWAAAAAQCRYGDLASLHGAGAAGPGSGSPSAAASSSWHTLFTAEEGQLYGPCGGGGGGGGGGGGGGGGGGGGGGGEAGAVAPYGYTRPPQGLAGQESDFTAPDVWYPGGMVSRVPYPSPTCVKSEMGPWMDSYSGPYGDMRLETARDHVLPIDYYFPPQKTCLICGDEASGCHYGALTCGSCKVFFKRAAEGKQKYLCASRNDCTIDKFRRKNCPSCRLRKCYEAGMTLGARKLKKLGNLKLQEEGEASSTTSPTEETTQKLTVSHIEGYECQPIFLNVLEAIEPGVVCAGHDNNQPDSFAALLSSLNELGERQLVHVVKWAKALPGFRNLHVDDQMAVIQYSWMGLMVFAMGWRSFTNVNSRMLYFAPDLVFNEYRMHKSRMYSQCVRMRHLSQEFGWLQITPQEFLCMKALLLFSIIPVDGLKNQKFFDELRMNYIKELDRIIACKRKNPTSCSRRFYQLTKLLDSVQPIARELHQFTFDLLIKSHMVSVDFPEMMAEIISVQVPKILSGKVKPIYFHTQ
Sequence of ATP-dependent 6-phosphofructokinase (Trypanosoma brucei brucei) (O15648 whole entry, looked up): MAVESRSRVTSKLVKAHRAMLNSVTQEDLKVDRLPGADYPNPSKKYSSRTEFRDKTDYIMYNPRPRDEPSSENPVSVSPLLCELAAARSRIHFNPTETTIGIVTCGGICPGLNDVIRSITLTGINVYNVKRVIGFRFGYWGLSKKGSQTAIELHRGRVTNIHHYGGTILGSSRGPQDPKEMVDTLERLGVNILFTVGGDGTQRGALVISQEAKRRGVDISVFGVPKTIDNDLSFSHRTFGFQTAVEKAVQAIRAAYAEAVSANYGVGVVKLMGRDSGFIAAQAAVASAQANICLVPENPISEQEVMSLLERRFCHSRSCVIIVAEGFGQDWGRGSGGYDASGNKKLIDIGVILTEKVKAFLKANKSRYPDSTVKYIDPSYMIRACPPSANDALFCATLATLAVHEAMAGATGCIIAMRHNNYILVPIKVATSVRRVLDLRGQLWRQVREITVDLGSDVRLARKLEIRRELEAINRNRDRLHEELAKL
Sequence of Cytochrome P450 3A4 (Homo sapiens) (P08684 whole entry, looked up): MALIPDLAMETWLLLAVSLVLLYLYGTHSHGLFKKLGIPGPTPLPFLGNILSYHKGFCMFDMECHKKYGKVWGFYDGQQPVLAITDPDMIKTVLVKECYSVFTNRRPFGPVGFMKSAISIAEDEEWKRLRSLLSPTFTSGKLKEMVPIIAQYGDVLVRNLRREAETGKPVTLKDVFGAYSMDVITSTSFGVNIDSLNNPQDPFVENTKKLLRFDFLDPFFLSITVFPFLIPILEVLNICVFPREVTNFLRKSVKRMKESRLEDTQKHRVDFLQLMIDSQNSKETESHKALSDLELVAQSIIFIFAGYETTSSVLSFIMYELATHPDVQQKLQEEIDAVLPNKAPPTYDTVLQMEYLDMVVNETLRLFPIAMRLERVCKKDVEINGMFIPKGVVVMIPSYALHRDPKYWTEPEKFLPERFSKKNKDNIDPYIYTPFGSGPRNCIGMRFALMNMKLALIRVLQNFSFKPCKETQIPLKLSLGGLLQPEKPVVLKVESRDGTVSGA
Sequence of Glucocorticoid receptor (Homo sapiens) (P04150 whole entry, looked up): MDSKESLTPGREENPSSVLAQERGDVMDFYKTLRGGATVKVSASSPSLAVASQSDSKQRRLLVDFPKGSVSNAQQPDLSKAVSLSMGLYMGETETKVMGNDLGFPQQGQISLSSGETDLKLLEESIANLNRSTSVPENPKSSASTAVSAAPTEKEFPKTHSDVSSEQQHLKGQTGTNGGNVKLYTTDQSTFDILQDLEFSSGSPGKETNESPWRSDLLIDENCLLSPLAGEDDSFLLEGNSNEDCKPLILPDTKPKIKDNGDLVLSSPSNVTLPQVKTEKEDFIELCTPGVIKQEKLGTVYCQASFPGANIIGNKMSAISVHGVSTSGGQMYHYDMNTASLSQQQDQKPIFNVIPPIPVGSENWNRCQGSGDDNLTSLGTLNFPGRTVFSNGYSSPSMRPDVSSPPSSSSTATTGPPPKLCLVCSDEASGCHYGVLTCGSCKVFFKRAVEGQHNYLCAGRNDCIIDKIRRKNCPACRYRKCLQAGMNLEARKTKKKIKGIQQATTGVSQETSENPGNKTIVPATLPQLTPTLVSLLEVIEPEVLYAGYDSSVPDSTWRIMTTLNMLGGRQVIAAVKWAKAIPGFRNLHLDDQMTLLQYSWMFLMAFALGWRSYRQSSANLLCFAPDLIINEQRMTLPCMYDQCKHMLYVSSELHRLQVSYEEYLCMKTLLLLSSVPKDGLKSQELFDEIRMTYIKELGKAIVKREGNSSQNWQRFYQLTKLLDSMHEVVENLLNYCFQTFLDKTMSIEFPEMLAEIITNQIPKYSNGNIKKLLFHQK
Sequence of 3',5'-cyclic-AMP phosphodiesterase 4B (Homo sapiens) (Q07343 whole entry, looked up): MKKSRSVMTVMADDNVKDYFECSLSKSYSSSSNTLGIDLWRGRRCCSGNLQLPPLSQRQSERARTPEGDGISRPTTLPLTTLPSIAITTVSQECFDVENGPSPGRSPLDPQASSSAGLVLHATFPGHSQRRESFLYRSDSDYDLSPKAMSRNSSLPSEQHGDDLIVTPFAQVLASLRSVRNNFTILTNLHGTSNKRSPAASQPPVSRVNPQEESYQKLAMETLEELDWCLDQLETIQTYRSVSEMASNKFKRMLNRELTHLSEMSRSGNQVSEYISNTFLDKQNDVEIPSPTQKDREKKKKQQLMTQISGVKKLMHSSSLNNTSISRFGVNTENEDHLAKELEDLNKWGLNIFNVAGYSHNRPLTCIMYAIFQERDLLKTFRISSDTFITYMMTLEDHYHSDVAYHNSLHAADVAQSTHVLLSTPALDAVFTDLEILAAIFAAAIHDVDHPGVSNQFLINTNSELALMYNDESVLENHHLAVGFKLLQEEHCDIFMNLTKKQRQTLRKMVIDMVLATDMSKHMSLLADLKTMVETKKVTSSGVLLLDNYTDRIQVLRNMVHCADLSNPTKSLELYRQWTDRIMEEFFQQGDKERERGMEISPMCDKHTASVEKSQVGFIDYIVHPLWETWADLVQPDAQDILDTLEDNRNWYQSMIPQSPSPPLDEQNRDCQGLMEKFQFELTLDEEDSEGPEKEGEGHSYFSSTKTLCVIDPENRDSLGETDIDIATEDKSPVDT
Sequence of Cytochrome P450 1A2 (Homo sapiens) (P05177 whole entry, looked up): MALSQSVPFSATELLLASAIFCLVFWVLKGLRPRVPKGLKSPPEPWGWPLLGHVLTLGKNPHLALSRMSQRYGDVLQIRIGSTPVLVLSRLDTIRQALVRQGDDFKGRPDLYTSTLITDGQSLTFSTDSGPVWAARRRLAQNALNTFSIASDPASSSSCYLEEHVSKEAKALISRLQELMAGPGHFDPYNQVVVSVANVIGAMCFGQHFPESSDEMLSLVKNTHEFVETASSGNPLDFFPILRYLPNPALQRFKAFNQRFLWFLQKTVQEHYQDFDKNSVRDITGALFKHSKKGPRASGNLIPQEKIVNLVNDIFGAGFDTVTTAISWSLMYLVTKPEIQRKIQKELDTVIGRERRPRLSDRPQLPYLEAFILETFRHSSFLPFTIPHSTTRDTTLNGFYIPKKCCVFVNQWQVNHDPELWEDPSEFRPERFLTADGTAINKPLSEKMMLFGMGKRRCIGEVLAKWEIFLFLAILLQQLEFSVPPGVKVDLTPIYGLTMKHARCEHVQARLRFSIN
Sequence of DNA dC->dU-editing enzyme APOBEC-3G (Homo sapiens) (Q9HC16 whole entry, looked up): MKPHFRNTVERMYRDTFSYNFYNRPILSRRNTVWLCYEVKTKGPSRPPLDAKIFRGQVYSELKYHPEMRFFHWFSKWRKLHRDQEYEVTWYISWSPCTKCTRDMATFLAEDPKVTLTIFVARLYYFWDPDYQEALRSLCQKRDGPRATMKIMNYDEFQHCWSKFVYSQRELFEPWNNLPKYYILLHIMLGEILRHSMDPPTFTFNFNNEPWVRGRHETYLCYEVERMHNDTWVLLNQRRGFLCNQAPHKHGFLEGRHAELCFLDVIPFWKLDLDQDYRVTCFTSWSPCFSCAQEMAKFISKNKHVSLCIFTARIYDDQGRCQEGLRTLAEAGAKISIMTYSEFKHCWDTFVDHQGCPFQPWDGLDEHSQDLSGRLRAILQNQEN
Sequence of Cytochrome P450 2D6 (Homo sapiens) (P10635 whole entry, looked up): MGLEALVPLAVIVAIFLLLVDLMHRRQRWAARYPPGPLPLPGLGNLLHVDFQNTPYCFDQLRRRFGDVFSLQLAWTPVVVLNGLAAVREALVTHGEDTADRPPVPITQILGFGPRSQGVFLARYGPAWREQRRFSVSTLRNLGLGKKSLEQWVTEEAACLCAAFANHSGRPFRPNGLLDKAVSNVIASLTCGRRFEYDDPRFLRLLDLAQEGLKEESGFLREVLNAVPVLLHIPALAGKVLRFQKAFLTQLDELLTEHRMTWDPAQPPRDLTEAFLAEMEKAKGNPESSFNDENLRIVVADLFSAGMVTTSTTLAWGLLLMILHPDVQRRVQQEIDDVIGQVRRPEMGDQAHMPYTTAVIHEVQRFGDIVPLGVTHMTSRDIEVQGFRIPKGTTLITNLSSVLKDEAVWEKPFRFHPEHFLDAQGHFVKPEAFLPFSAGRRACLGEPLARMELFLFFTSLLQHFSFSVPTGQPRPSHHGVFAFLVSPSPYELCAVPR

CCN1/C(=C/C=C/C=C/c2sc3ccccc3[n+]2CC)Sc2ccccc21
active: Potency [1] 7.21 µM | Potency (CP250) 3.98 µM | Potency (P93_24) 3.55 µM

COC(=O)CCCCC(=O)OC
inactive: Potency [2] > 92 µM | Potency [3] | Potency [4]

COc1c2ccoc2cc2oc(=O)ccc12
inactive: Potency [6] > 46 µM | Potency [7] | Potency [8] | Potency [9] | Potency [10] | outcome [11]
active: Potency [5] 0.0158 µM

CN(C)CCCCCCN(C)C
inactive: outcome [12] | Potency [1] | Potency [13] | Potency (CP250) | Potency (P93_24)

COc1ccc2nc(N)sc2c1
inactive: outcome [14] | activation [15] 3.27% and 6.72% | outcome [16]

CCCCCCCCCCCCCCC1CO1 (centres undefined)
inactive: Potency [8]

C=CC(=O)OCCOCCOCCOCCOC(=O)C=C
active: Potency [2] 10.9 µM and 23.1 µM | Potency [3] 25.1 µM and 20 µM

Cc1ccc([N+](=O)[O-])c(C)c1
inactive: Potency [2] > 92 µM | Potency [4]

CC(C)=CCCC(C)CCO (centres undefined)
inactive: Potency [2] > 92 µM | Potency [3] | outcome [11] | activation [15] 11% and 2.32% | outcome [16]

Cc1cccc([N+](=O)[O-])c1C
inactive: Potency [2] > 92 µM | Potency [8] | activation [15] 2.99% and 5.65% | outcome [16] | Potency [4]

C1OCOCO1
active: Potency [4] 66.8 µM
inactive: Potency [8] | outcome [12] | Potency [1] | Potency [13] | Potency (CP250) | Potency (P93_24)

Cc1c(N=C=O)cccc1N=C=O
inactive: activation [15] -8.11% and -0.971% | outcome [16]

CCCCC(CC)CN (centres undefined)
inactive: Potency [2] > 92 µM | Potency [8] | Potency [3] | activation [15] 5.31% and -4.67% | outcome [16]
75 µM (active) and inactive: Potency [4]

CCC(C)c1ccccc1O (centres undefined)
inactive: Potency [2] > 92 µM | Potency [8]

CCCN(CCC)C(=O)SCC
inactive: Potency [8] | activation [15] 12.4% and -3.98% | outcome [16]

O=C1c2ccccc2C(=O)C1c1ccc2ccccc2n1
inactive: Potency [6] > 20.6 µM | outcome [14]

CN1CC[C@H](CN2c3ccccc3Sc3ccccc32)C1
active: Potency [5] 5.01 µM | Potency [17] 0.126 µM | Potency [1] 36.1 µM | Potency [18] 18.7 µM | Potency (P93_24) 7.08 µM
inactive: Potency [7] | outcome [12] | Potency [13]

c1ccc2c(c1)c1cccc3ccc4cccc2c4c31
inactive: outcome [16]

O=C(O)CC(C(=O)O)C(CC(=O)O)C(=O)O (centres undefined)
inactive: Potency [8] | Potency [4]
